Measured values: publication PMC4336329 (PLoS ONE, 2015)
In all, about 310,000 compounds went through this assay and about 14,000 (4.5%) showed an effect of 50% or more. Effects have a minus sign here. The sample as a whole holds a higher share of strong results than the screen did.

target: human ether-à-go-go-related gene (hERG) potassium channel (human, UniProt Q12809); assay: primary screen, population patch clamp on CHO cells stably expressing hERG; higher = less effect of the substance
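Note: peak tail current of the secondary pulse compared with the same well before compound.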

Chain of human ether-à-go-go-related gene (hERG) potassium channel (Q12809 whole entry, looked up): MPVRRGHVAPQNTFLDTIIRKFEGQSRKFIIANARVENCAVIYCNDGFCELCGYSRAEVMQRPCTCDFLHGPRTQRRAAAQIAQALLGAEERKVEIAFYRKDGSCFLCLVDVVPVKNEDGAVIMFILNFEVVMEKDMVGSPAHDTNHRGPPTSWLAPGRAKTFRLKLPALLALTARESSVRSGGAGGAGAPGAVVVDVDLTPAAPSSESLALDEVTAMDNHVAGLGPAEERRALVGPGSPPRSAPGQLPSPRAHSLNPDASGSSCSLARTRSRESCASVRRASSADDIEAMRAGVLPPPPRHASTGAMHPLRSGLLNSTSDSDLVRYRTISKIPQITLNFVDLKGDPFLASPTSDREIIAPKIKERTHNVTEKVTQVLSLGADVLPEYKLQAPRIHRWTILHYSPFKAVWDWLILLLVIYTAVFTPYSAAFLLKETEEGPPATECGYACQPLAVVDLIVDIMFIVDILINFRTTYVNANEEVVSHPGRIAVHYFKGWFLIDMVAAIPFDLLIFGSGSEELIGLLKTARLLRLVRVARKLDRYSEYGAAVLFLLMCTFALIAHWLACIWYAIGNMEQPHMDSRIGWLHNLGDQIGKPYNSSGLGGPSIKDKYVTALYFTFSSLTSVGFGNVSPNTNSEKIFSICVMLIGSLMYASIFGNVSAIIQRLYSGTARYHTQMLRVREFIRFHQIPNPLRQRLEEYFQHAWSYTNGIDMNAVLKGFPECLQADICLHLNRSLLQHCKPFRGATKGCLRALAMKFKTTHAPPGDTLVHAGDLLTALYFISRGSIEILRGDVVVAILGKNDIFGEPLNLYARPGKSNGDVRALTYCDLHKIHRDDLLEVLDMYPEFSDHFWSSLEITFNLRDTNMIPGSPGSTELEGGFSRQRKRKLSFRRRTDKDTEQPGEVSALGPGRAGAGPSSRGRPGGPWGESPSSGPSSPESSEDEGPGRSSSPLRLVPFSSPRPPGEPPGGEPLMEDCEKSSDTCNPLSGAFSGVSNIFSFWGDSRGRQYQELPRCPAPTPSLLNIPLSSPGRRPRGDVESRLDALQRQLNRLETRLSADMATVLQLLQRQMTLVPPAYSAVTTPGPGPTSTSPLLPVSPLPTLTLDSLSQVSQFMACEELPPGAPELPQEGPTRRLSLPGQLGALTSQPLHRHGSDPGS

SMILES	hERG current change (%, negative = inhibition) at 10uM [%]
Cc1nc(-c2cccc(S(=O)(=O)N3CCCCCC3)c2)cs1	-23.2
O=C1c2ccccc2S(=O)(=O)c2cc(C(=O)N3CCN(c4ccccc4)CC3)ccc21	-25
CC/C(=C\c1oc2cc3ccccc3cc2[n+]1CC)Nc1ccccc1.[I-]	-78.1
COC(=O)COc1ccc(S(=O)(=O)N2CCN(c3ccccc3F)CC2)cc1	-3.27
CCCOc1ccc(C(O)C(CN2CCOCC2)c2ccccc2)cc1.Cl (stereo not shown)	1.07
CN1CCN(C(=O)/C(=C/c2cn(S(=O)(=O)N(C)C)c3ccccc23)NC(=O)c2ccccc2Cl)CC1	20.2
CC1CC(C)CN(C(=O)Cn2c(=O)oc3cc(S(=O)(=O)N4CCCC4)ccc32)C1 (stereo not shown)	-3.39
COc1ccc(CN2CCC(CO)(CCOc3ccccc3)CC2)cc1C	-81.8
CC(=O)n1cc(/C=N/NC(N)=S)c2ccccc21	-18.4
CSc1ncc(CN2CCCC(C(=O)c3ccccc3SC)C2)cn1 (stereo not shown)	-65.1
O=C(Nc1ccnn1C1CCN(Cc2cc3ccccc3[nH]2)CC1)C1CCOC1 (stereo not shown)	-31.5
COC(=O)[C@H](CCSC)NC(=O)c1cc2c(cn1)[nH]c1ccccc12	0.117
CCCC(=O)N1CCN(c2ccc(NC(=O)c3cc4ccccc4o3)cc2Cl)CC1	-56.8
Cc1nc(C(=O)N2CCCC(N3CCN(c4ccccc4C)CC3)C2)cs1 (stereo not shown)	-39.5
O=C(NCCc1ccc(Cl)cc1)C1CCCN(c2ncnc3c2nc2n3CCCCC2)C1 (stereo not shown)	-57.2
CCN1CCN(c2ccc(S(=O)(=O)N3CCOCC3)cc2NC(=O)c2ccc(F)cc2Cl)CC1	-35.7
Cc1ccc(C(=O)N2CCN(c3ccccc3)CC2)cc1S(=O)(=O)N1CCCC1	-31.2
O.[I-].c1ccc2[nH]c(-c3cc[nH+]c4ccccc34)nc2c1	-12.6
Cc1ccc(C)c(-n2cc(CNCCc3cnccn3)c(-c3ccccc3)n2)c1	-67.1
COc1ccc2nc(NC(=O)Cc3ccc(OC)c(S(=O)(=O)N4CCOCC4)c3)sc2c1	-22.1

SMILES	hERG current change (%, negative = inhibition) at 10uM [%]
COC(=O)c1cc2oc(C)cc2n1CC(=O)N1CCCc2ccccc21	-11.9
Brc1cccc(-c2nnc(SCc3ccon3)n2-c2ccccc2)c1	-48.9
Cc1ccccc1NC(=O)CN1CCC(C(=O)c2ccc3c(c2)OCCO3)CC1	-44.5
Cn1nnc2c[n+](CC(=O)c3ccc(Cl)cc3)cc(Br)c21.[Br-]	-24.7
CC(Oc1ccc(Cl)cc1Cl)C(=O)Nc1ncccn1 (stereo not shown)	-2.67
CCC(CC)N1CCN(Cc2nc3ccc([N+](=O)[O-])cc3c(=O)n2-c2ccccc2F)CC1	-57
O=C(COc1ccc(S(=O)(=O)N2CCOCC2)cc1)NCCc1ccccc1	-13.4
CSc1ccc(/C=N/NC(=O)CN2CCN(Cc3ccccc3)CC2)cc1	-74.6
CC1(C)CC(NC(=S)NC(=O)c2cc(Br)ccc2Cl)CC(C)(C)N1	-53.3
C=CCn1c(=N)c(C(=O)NCCCOC)cc2c(=O)n3cc(C)ccc3nc21	-57.3
CCCNC(=O)c1ccc2c(c1)ncn2-c1ccccc1OC	-60.3
COc1cccc(NC(=O)c2nnn(CC(=O)Nc3cc(C)cc(C)c3)c2N)c1	13.5
Cc1cccc(S(=O)(=O)C(C#N)c2nc3ccccc3nc2N2CCCC2)c1 (stereo not shown)	-18.4
CCN(CC(=O)NCc1cccs1)CC(=O)Nc1c(Cl)ccc(C)c1Cl	-16.8
Cc1ccc(OCC(=O)NNC(=O)c2cc(C)[nH]n2)cc1	24.6
Cn1nc(C(=O)N2CCN(c3ccccc3)CC2)c2c1-c1ccccc1S(=O)(=O)C2	-40.9
O=C(COC(=O)CCc1nc2ccccc2c(=O)[nH]1)Nc1ccc(OC(F)(F)F)cc1	-5.93
CCOC(=O)N1CCN(S(=O)(=O)c2c(C)cc(C)cc2C)CC1	-5.61
COCCCNC(=O)c1cc2c(-c3cccc(OC)c3)nn(C)c2s1	-5.59
CC(NC=O)c1nc2ccccc2n1CCc1ccccc1 (stereo not shown)	5.34

SMILES	hERG current change (%, negative = inhibition) at 10uM [%]
O=C(Nc1ccc2c(c1)OCCO2)C1CCN(C(=O)c2ccccc2)CC1	5.84
CCOc1ccc(C(=O)N2CCCCCC2)cc1	2.03
CN(CC(=O)Nc1ccc(F)cc1)C(=O)c1cc([N+](=O)[O-])ccc1N1CCOCC1	-24.9
O=C(c1ccco1)N1CCN(S(=O)(=O)c2cc(Cl)ccc2Cl)CC1	-21.5
CCOc1ccc(NC(=O)CN(C)CC(=O)Nc2cccc(Cl)c2C)cc1OCC	-10.4
CCN(CC)CCN(C(=O)CN1C(=O)c2ccccc2C1=O)c1nc2cc3c(cc2s1)OCO3.Cl	-17.8
COc1ccc2c(c1OC)CN1CCc3cc4c(cc3[C@H]1C2)OCO4	-1.81
Cn1c(C(=O)NC2CCCCC2)cc2sccc21	-7.87
COc1ccc(S(=O)(=O)Cc2ccc(C(=O)NCCc3ccc(S(N)(=O)=O)cc3)o2)cc1	10.1
O=c1[nH]c(=O)n(Cc2ccc(F)cc2)c(O)c1C=NCCCn1ccnc1	4.08
Cc1onc(-c2ccccc2)c1C(=O)N1CCN(c2ccc([N+](=O)[O-])cc2)CC1	-36.4
COc1ccc(C(=O)C2CCCN(C(=O)c3ccc(F)cc3)C2)cc1OC (stereo not shown)	-3.95
CCN(Cc1ccccc1)C(=O)Cn1cnc2c1c(=O)n(C)c(=O)n2C	-16.1
Cc1ccsc1/C=N/Nc1ncc(Cl)cc1Cl	5.75
CCN(CC(=O)NC(c1ccccc1)c1ccccc1)Cc1nc2ccccc2c(=O)[nH]1	-32.4
Cc1ccc(S(=O)(=O)CCC(=O)c2ccc(F)cc2)cc1	8.7
CN(CCCC(=O)Nc1ccccc1)S(=O)(=O)c1ccc(Cl)cc1	-47.9
CC(C)CNC(=O)c1c(N)n(Cc2ccco2)c2nc3ccccc3nc12	-14.1
